# From PubChem BioAssay AID1159580 (chemical genetic matrix, 2015)
# Where “and” joins values, the source holds several entries; their conditions need not be identical. Identical values can stand only once. Among all 5,500 compounds or so, about 2,000 (36%) were called active. Roughly 18% stayed inconclusive and do not appear here. The list shows a part of the results. Unmarked numbers belong to inactive results. Rule as the data show it: active = normalized growth mostly below about 0.91 (no sharp cut-off); inconclusive = no clear call, values can overlap the other calls; inactive = mostly above about 0.92.
# Experiment: chemical genetic growth profiling, strain panel (AID 1159580);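 also: tested at 20 µM; growth read once vehicle control cultures reached saturation at 30 °C; 1 = growth at the plate median or of vehicle wells; lower values mean less growth of the strain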
# Conditions: S. cerevisiae deletion strains, growth OD
smiles,measurement,setting,value
Nc1c2ccccc2nc2ccccc12 (tested in a mixture with another compound),normalized growth,"locus YAL013W, strain DEP1, active compounds read low",0.822 (active)
same,normalized growth,"locus YAL021C, strain ccr4, active compounds read low",0.67 (active)
same,normalized growth,"locus YAL026C, strain drs2, active compounds read low",0.541 (active)
same,normalized growth,"locus YAL030W, strain snc1, active compounds read low",0.679 (active)
same,normalized growth,"locus YBL061C, strain skt5, active compounds read low",0.795 (active)
same,normalized growth,"locus YBR009C, strain hhf1, active compounds read low",0.495 (active)
same,normalized growth,"locus YBR021W, strain FUR4, active compounds read low",0.985
same,normalized growth,"locus YBR023C, strain chs3, active compounds read low",0.751 (active)
same,normalized growth,"locus YBR171W, strain sec66, active compounds read low",0.964
same,normalized growth,"locus YBR229C, strain ROT2, active compounds read low",0.976
same,normalized growth,"locus YBR231C, strain swc5, active compounds read low",0.677 (active)
same,normalized growth,"locus YBR279W, strain paf1, active compounds read low",0.555 (active)
same,normalized growth,"locus YCL011C, strain gbp2, active compounds read low",0.704 (active)
same,normalized growth,"locus YCL016C, strain dcc1, active compounds read low",0.467 (active)
same,normalized growth,"locus YCL029C, strain bik1, active compounds read low",0.485 (active)
same,normalized growth,"locus YCL061C, strain MRC1, active compounds read low",0.842 (active)
same,normalized growth,"locus YCL069W, strain vba3, active compounds read low",0.777 (active)
same,normalized growth,"locus YCR088W, strain abp1, active compounds read low",0.682 (active)
same,normalized growth,"locus YDL005C, strain med2, active compounds read low",0.801 (active)
same,normalized growth,"locus YDL035C, strain GPR1, active compounds read low",0.507 (active)
same,normalized growth,"locus YDL040C, strain nat1, active compounds read low",0.875 (active)
same,normalized growth,"locus YDL074C, strain BRE1, active compounds read low",0.498 (active)
same,normalized growth,"locus YDL101C, strain DUN1, active compounds read low",0.76 (active)
same,normalized growth,"locus YDL134C, strain PPH21, active compounds read low",0.629 (active)
same,normalized growth,"locus YDL185W, strain tfp1, active compounds read low",0.998
same,normalized growth,"locus YDL192W, strain arf1, active compounds read low",0.691 (active)
same,normalized growth,"locus YDR001C, strain nth1, active compounds read low",0.956
same,normalized growth,"locus YDR069C, strain doa4, active compounds read low",0.519 (active)
same,normalized growth,"locus YDR101C, strain arx1, active compounds read low",0.593 (active)
same,normalized growth,"locus YDR137W, strain rgp1, active compounds read low",0.572 (active)
same,normalized growth,"locus YDR150W, strain NUM1, active compounds read low",0.883 (active)
same,normalized growth,"locus YDR159W, strain sac3, active compounds read low",0.773 (active)
same,normalized growth,"locus YDR162C, strain NBP2, active compounds read low",0.718 (active)
same,normalized growth,"locus YDR297W, strain sur2, active compounds read low",0.749 (active)
same,normalized growth,"locus YDR318W, strain mcm21, active compounds read low",0.655 (active)
same,normalized growth,"locus YDR334W, strain swr1, active compounds read low",0.943
same,normalized growth,"locus YDR335W, strain msn5, active compounds read low",0.807 (active)
same,normalized growth,"locus YDR388W, active compounds read low",0.406 (active)
same,normalized growth,"locus YDR392W, strain spt3, active compounds read low",0.6 (active)
same,normalized growth,"locus YDR502C, strain sam2, active compounds read low",0.606 (active)
same,normalized growth,"locus YEL003W, strain gim4, active compounds read low",0.665 (active)
same,normalized growth,"locus YEL037C, strain rad23, active compounds read low",0.763 (active)
same,normalized growth,"locus YEL061C, strain CIN8 (second series), active compounds read low",0.887 (active)
same,normalized growth,"locus YEL061C, strain CIN8, active compounds read low",0.838 (active)
same,normalized growth,"locus YER015W, strain faa2, active compounds read low",0.821 (active)
same,normalized growth,"locus YER016W, strain bim1, active compounds read low",0.686 (active)
same,normalized growth,"locus YER110C, active compounds read low",0.996
same,normalized growth,"locus YER111C, strain swi4, active compounds read low",0.904 (active)
same,normalized growth,"locus YER155C, strain BEM2 (second series), active compounds read low",0.774 (active)
same,normalized growth,"locus YER155C, strain BEM2, active compounds read low",0.89 (active)
same,normalized growth,"locus YER167W, strain BCK2, active compounds read low",0.58 (active)
same,normalized growth,"locus YFR010W, strain ubp6, active compounds read low",0.627 (active)
same,normalized growth,"locus YGL078C, strain dbp3, active compounds read low",0.778 (active)
same,normalized growth,"locus YGL086W, strain mad1, active compounds read low",0.618 (active)
same,normalized growth,"locus YGL167C, strain pmr1, active compounds read low",0.927
same,normalized growth,"locus YGL173C, strain kem1, active compounds read low",0.656 (active)
same,normalized growth,"locus YGL227W, strain vid30, active compounds read low",0.836 (active)
same,normalized growth,"locus YGL240W, strain doc1, active compounds read low",0.874 (active)
same,normalized growth,"locus YGL248W, strain PDE1, active compounds read low",0.559 (active)
same,normalized growth,"locus YGL253W, strain hxk2, active compounds read low",0.582 (active)
same,normalized growth,"locus YGR078C, strain PAC10, active compounds read low",0.703 (active)
same,normalized growth,"locus YGR135W, strain pre9, active compounds read low",0.704 (active)
same,normalized growth,"locus YGR229C, strain SMI1, active compounds read low",0.68 (active)
same,normalized growth,"locus YGR252W, strain gcn5, active compounds read low",0.461 (active)
same,normalized growth,"locus YHR013C, strain ard1, active compounds read low",0.494 (active)
same,normalized growth,"locus YHR027C, strain rpn1, active compounds read low",0.853 (active)
same,normalized growth,"locus YHR030C, strain SLT2, active compounds read low",0.749 (active) and 0.474 (active)
same,normalized growth,"locus YHR079C, strain IRE1 (second series), active compounds read low",0.531 (active)
same,normalized growth,"locus YHR079C, strain IRE1, active compounds read low",0.484 (active)
same,normalized growth,"locus YHR129C, strain ARP1, active compounds read low",0.781 (active)
same,normalized growth,"locus YHR142W, strain chs7, active compounds read low",0.729 (active)
same,normalized growth,"locus YHR200W, strain rpn10, active compounds read low",0.735 (active)
same,normalized growth,"locus YIL066C, strain RNR3, active compounds read low",0.775 (active)
same,normalized growth,"locus YIL073C, strain SPO22, active compounds read low",0.535 (active)
same,normalized growth,"locus YIL125W, strain kgd1, active compounds read low",0.9 (active)
same,normalized growth,"locus YIR030C, strain dcg1, active compounds read low",0.575 (active)
same,normalized growth,"locus YJL092W, strain hpr5, active compounds read low",0.802 (active)
same,normalized growth,"locus YJL095W, strain BCK1 (second series), active compounds read low",0.766 (active)
same,normalized growth,"locus YJL095W, strain BCK1, active compounds read low",0.474 (active) and 0.436 (active)
same,normalized growth,"locus YJL115W, strain asf1, active compounds read low",0.849 (active)
same,normalized growth,"locus YJL129C, strain trk1, active compounds read low",1.02
same,normalized growth,"locus YJL134W, strain LCB3, active compounds read low",0.982
same,normalized growth,"locus YJL154C, strain vps35, active compounds read low",0.859 (active)
same,normalized growth,"locus YJL164C, strain tpk1, active compounds read low",0.562 (active)
same,normalized growth,"locus YJL166W, strain qcr8, active compounds read low",0.693 (active)
same,normalized growth,"locus YJL168C, strain set2, active compounds read low",0.946
same,normalized growth,"locus YJL187C, strain SWE1 (second series), active compounds read low",0.565 (active)
same,normalized growth,"locus YJL187C, strain SWE1, active compounds read low",0.813 (active)
same,normalized growth,"locus YJR043C, strain POL32, active compounds read low",0.686 (active)
same,normalized growth,"locus YJR066W, strain TOR1, active compounds read low",0.397 (active)
same,normalized growth,"locus YJR075W, strain HOC1, active compounds read low",0.505 (active)
